The source of these data is PubChem BioAssay.

Test [1] concerns Wnt5a (protein binding on small-molecule microarray). Kind of test: small molecules binding Wnt5a protein – biophysical, small-molecule microarray, 635/667 nm fluorescence, primary screen (AID 1142).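 Further: fluorescence read at 667 nm with signal to noise per printed feature.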 The note with it: 635 nm fluorescence, higher = more signal.
Test [2] can be described thus: ATP-based viability of Huh7 replicon cells – cell-based, CellTiter-Glo luminescence, basal, 48 h, cytotoxicity control for HCV replication inhibitor project, primary screen (AID 1143).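 Further: Huh7 hepatoma cells carrying a hepatitis C replication reporter with no stimulus; test concentration not given here.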 The note with it: higher = more signal, called active from +8 up or from −8 down.
A short description of test [3]: Pseudomonas biofilm growth suppression – PAO1 strain, BacTiter-Glo luminescence, LB-PBS, primary screen (AID 1144). The following applies: P. aeruginosa PAO1 biofilm, 12 h, higher = more signal.
Test [4] can be described thus: basal CRE-LacZ reporter activity in PC12 – cell-based, unstimulated, primary screen (AID 1145). The note with it: no forskolin, luminescence, 4.5 h, higher = more signal, called active from +8 up or from −8 down.
A short description of test [5]: forskolin-driven CRE-LacZ activity in PC12 – cell-based, CRE-LacZ reporter, forskolin-stimulated, primary screen (AID 1146).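 Further: PC12 cells with 6xCRE LacZ reporter stimulated by forskolin 10 µM; beta-galactosidase reporter signal reflecting CREB driven transcription.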 The note with it: luminescence, 4.5 h, higher = more signal, called active from +8 up or from −8 down.
Test [6] addresses Streptavidin (Streptomyces avidinii) (UniProt P22629). As to the kind of experiment: compounds binding control protein streptavidin – biophysical, small-molecule microarray, 635/667 nm fluorescence, artefact control for SMM compound annotation, primary screen (AID 1147).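 Further: signal reflects streptavidin binding to arrayed compounds as a control protein.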 The note with it: higher = more signal.
Test [7] is described as follows: probe aInhba binding on compound microarray – biochemical, small-molecule microarray, 635/667 nm fluorescence, primary screen (AID 1148).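 Further: score merges 667nm spot fluorescence with signal-to-noise for antibody binding to printed compounds.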 The note with it: higher = more signal.
In test [8] the target is Torsin-1A (Homo sapiens) (UniProt O14656). Kind of test: TOR1A wild-type binding on microarray – cell lysate, small-molecule microarray, lysate, 635/667 nm, primary screen (AID 1149). The note with it: COS7 hTOR1A-WT lysate, 635 nm fluorescence, higher = more signal.
Sequence of Torsin-1A (Homo sapiens) (O14656 whole entry, looked up): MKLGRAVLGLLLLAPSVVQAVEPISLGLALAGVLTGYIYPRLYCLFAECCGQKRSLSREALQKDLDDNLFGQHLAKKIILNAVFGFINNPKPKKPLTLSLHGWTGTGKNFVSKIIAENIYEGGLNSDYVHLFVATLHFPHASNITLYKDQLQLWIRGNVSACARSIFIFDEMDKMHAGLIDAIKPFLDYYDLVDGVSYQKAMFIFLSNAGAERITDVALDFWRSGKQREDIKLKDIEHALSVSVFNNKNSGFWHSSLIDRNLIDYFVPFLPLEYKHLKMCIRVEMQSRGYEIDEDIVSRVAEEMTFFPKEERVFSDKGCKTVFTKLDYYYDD
Test [9] has the same target. Kind of test: torsin A mutant lysate binding on microarrays – cell lysate, small-molecule microarray, COS7 lysate, 635/667 nm fluorescence, primary screen (AID 1150).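 Further: score pools 667 nm emission and signal to noise measuring lysate protein binding.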 The following applies: COS7 hTOR1A mutant lysate, 635 nm fluorescence, higher = more signal.
For test [10], the system named is Sonic hedgehog protein (Shh). Kind of test: Sonic hedgehog microarray binding compounds – biochemical, small-molecule microarray, 635/667 nm fluorescence, primary screen (AID 1151).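 Further: Shh protein binding to compounds spotted on small-molecule microarray slides; score combines spot fluorescence intensity with signal-to-noise across triplicate slides.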 The following applies: 635 nm fluorescence, higher = more signal.
Test [11] in a line: optical density shifts of acrAB sulA E. coli – strain DRC41, OD650, 48 h, E. coli filamentation inducer project, primary screen (AID 1152).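 Further: E. coli MC1000 strain DRC41 lacking acrAB efflux pump and sulA.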 The following applies: higher = more signal, called active from +8 up or from −8 down.
Test [12] can be described thus: probe aLefty1 binding on compound microarray – biochemical, small-molecule microarray, 635/667 nm fluorescence, primary screen (AID 1153).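 Further: score merges spot fluorescence with signal-to-noise ratio from the scanned slide images.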 The following applies: higher = more signal.
A short description of test [13]: plasmodial surface anion channel blockers, osmotic lysis – cell-based, P. falciparum Indochina, OD700, 1 h, primary screen (AID 1154). The following applies: P. falciparum Indochina infected RBC osmotic lysis, higher = more signal, called active from +8 up or from −8 down.
Test [14] can be described thus: plasmodial surface anion channel blockers, osmotic lysis – cell-based, P. falciparum Indochina, OD700, 2 h, primary screen (AID 1155).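 Further: lysis reports solute entry through the parasite surface anion channel PSAC.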 The following applies: P. falciparum Indochina infected erythrocytes, higher = more signal, called active from +8 up or from −8 down.
Test [15] is described as follows: changes in parasitized red cell lysis, either direction – P. falciparum Indochina, OD700, 3 h, PSAC antagonist project, primary screen (AID 1156). The note with it: P. falciparum-infected erythrocytes, osmotic lysis, higher = more signal, called active from +8 up or from −8 down.
A short description of test [16]: plasmodial surface anion channel blockers, osmotic lysis – cell-based, P. falciparum Indochina, OD700, 18 h, primary screen (AID 1157). The following applies: P. falciparum Indochina infected erythrocytes, osmotic lysis OD700, 18 h; higher = more signal, called active from +8 up or from −8 down.
A short description of test [17]: S6 kinase pathway phospho-S6 level changes – cell-based, A549, cytoblot, luminescence, serum-stimulated, primary screen (AID 1158).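 Further: serum-stimulated A549 lung adenocarcinoma cells; signal is phosphorylated S6 detected by cytoblot immunostaining with HRP secondary.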 The note with it: 5 h, higher = more signal.
Test [18] has as its target NADPH oxidase 2 (Homo sapiens) (UniProt P04839). As to the kind of experiment: compounds shifting NOX2 Amplex Red fluorescence – cell-based, HEK293-NOX2, PMA-stimulated, NOX inhibitor project, primary screen (AID 1159). Further: test concentration not given here. The following applies: 45 min, higher = more signal, called active from +8 up or from −8 down.
The target of test [19] is NADPH oxidase 4 (Homo sapiens) (UniProt Q9NPH5). As to the kind of experiment: compounds shifting NOX4 Amplex Red fluorescence – cell-based, HEK293-NOX4, tetracycline-induced, NOX inhibitor project, primary screen (AID 1160). The note with it: HEK293-NOX4, Amplex Red H2O2 fluorescence, 45 min; higher = more signal, called active from +8 up or from −8 down.
Sequence of NADPH oxidase 4 (Homo sapiens) (Q9NPH5 whole entry, looked up): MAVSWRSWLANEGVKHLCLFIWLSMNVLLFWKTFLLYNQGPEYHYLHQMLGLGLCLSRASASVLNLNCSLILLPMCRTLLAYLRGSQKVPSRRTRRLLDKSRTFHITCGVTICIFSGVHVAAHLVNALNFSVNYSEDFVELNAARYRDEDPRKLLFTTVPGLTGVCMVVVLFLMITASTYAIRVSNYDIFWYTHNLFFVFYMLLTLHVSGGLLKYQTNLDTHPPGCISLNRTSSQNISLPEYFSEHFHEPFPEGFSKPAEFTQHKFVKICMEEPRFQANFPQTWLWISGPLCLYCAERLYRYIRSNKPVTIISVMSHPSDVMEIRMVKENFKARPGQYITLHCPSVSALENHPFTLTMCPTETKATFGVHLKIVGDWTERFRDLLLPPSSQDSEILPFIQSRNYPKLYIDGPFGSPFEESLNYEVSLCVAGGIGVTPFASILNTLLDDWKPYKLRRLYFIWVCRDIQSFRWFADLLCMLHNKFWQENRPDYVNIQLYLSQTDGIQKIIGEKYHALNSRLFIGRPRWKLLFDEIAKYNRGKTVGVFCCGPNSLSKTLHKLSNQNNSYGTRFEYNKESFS
The target of test [20] is NADPH oxidase 5 (Homo sapiens) (UniProt Q96PH1). Kind of test: compounds shifting NOX5 Amplex Red fluorescence – cell-based, HEK293-NOX5, NOX inhibitor project, primary screen (AID 1161). The note with it: HEK293-NOX5, ionomycin, 45 min, higher = more signal.
Sequence of NADPH oxidase 5 (Homo sapiens) (Q96PH1 whole entry, looked up): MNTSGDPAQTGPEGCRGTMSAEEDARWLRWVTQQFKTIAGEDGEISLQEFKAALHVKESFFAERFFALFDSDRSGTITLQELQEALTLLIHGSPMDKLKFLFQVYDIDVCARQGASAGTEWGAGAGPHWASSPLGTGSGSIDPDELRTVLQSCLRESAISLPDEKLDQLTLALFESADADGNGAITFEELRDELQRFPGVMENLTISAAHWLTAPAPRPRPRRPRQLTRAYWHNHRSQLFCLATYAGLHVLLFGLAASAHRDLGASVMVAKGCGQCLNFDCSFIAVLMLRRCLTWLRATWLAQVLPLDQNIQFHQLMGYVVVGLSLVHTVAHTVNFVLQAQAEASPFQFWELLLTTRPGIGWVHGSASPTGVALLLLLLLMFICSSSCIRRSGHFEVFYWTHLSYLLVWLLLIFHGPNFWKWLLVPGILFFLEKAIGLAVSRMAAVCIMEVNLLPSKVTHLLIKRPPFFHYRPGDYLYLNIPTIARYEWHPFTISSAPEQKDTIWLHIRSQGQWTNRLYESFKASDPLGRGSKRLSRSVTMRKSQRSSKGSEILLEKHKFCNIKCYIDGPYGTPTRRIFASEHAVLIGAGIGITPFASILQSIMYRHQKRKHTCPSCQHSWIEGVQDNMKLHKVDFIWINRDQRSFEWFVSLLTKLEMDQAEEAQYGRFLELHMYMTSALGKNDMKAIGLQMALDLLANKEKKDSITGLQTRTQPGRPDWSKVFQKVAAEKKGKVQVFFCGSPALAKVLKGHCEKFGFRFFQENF

Calls of active or inactive are those of the source. Unless noted, how the calls were made is not given here.

Sequence of NADPH oxidase 2 (Homo sapiens) (P04839 whole entry, looked up): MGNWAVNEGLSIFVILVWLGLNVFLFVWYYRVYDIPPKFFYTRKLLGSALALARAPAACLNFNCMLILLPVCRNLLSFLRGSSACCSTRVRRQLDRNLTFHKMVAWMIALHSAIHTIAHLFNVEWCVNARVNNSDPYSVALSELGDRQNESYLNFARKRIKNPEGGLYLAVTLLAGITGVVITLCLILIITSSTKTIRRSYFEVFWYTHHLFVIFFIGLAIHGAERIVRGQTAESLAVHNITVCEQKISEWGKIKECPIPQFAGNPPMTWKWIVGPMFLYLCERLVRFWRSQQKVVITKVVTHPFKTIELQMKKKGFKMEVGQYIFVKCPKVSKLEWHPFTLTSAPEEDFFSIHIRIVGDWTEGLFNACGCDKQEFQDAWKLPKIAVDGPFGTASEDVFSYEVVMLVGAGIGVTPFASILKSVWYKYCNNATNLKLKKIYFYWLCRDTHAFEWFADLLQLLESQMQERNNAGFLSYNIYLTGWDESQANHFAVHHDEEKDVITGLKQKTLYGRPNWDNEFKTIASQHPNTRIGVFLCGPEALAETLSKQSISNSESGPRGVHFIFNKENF
Sequence of Streptavidin (Streptomyces avidinii) (P22629 whole entry, looked up): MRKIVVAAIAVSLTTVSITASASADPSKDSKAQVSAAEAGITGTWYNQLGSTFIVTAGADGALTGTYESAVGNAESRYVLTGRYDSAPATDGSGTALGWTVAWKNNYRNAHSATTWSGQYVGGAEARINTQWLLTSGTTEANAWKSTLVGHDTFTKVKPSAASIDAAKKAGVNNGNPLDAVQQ

Consider `C=CCOCC1CN2[C@@H](CC[C@@H](C)[C@@H]2c2ccc(Br)cc2)C(=O)O1` (stereo not given in full), for which the composite z-score in test [1] is -0.234; in test [6], 0.0804; in test [7], -0.367; in the test with Torsin-1A (Homo sapiens) [8], 0.318; with Torsin-1A (Homo sapiens) [9], 0.499; in [10], 0.257. The compound further returned a composite z-score in test [12] of -0.147. The z-score in test [2] was -0.0112 (inactive); in [3], 1.1 (inactive); in [4], 0.829 (inactive); in test [5], -0.0565 (inactive); in test [11], 0.298 (inactive); in test [13], 0.517 (inactive). Moreover, the z-score in test [14] was 0.456 (inactive); in test [15], -1.14 (inactive); in [16], 0.247 (inactive); in test [17], -0.665; in test [18] it was 0.286 (inactive); in test [19] it was -0.604 (inactive). In [20], the z-score was -2.74.
In the case of `CON=C1c2cc(OC)ccc2O[C@H](c2cccc(OC)c2)[C@H]1O`, the composite z-score in test [1] was -0.038; in test [6] it was 0.431; in test [7] it was -0.016; in the test with Torsin-1A (Homo sapiens) [8], 0.195; with Torsin-1A (Homo sapiens) [9], 0.517; in test [10], 0.755. The compound also displayed a composite z-score in test [12] of -0.0061. In addition, the z-score in test [2] was -3.45 (inactive); in [3] it was -0.243 (inactive); in test [4] it was -0.0731 (inactive); in test [5], -0.206 (inactive); in test [11], 0.788 (inactive); in [13], 3.04 (inactive). The z-score in test [14] was 0.72 (inactive); in test [15], -0.241 (inactive); in test [16], 0.245 (inactive); in test [17], 0.686; in test [18] it was -0.837 (inactive); in [19], -0.406 (inactive). Further, the z-score in [20] was -0.175.
Turning to `Cc1ccc2[nH]c3nc(CCCn4ccnc4-c4ccccc4)nnc3c2c1`, the composite z-score is 0.181 in test [1]; 0.857 in test [6]; 0.157 in [7]; 0.443 in the test with Torsin-1A (Homo sapiens) [8]; 0.807 with Torsin-1A (Homo sapiens) [9]; 1.18 in [10]. This compound also displayed a composite z-score in test [12] of 0.0072. For the same compound, the z-score was -0.317 (inactive) in test [2]; 0.892 (inactive) in [3]; -0.435 (inactive) in test [4]; -0.815 (inactive) in test [5]; 0.369 (inactive) in [11]; 8.16 (active) in test [13]. Also, the z-score in test [14] is 0.751 (inactive); in [15], 0.632 (inactive); in [16], 0.322 (inactive); in test [17], -0.903; in [18] it was -0.137 (inactive); in test [19] it was -0.375 (inactive). For the same compound, in test [20], the z-score was -1.14.
`COC(=O)CC=C[C@@H](C)[C@@H](C=NOC[C@@H](O)COCc1ccco1)NS(=O)(=O)c1ccc(C)cc1`: the composite z-score was 0.102 in [1]; -0.601 in test [6]; -0.209 in test [7]; 1.11 with Torsin-1A (Homo sapiens) [8]; 1.24 with Torsin-1A (Homo sapiens) [9]; 1.89 in test [10]. Further, in test [12], the composite z-score is -0.186. Further, the z-score is 0.0032 (inactive) in test [2]; 0.91 (inactive) in test [3]; -0.715 (inactive) in test [4]; -0.0491 (inactive) in test [5]; 0.132 (inactive) in [11]; 1.25 (inactive) in [13]. The z-score in [14] was 0.418 (inactive); in test [15], 0.0934 (inactive); in test [16], 0.391 (inactive); in [17], -0.689; in test [18], 0.017 (inactive); in test [19], -0.202 (inactive). Besides, in [20], the z-score is -0.106.
Consider `CCC1=NOC(CCC2CC(OC(=O)NCc3cccc4c3OCO4)CC3(CCCC(COC(=O)NCCc4ccc(Cl)cc4)O3)O2)C1` (stereo not given), for which the composite z-score in test [1] was -0.165; in test [6] it was -0.136; in [7] it was -0.0963; in the test with Torsin-1A (Homo sapiens) [8], 0.217; in the test with Torsin-1A (Homo sapiens) [9] it was 0.672; in test [10], 0.358. Moreover, in test [12], the composite z-score is -0.103. In addition, the z-score in test [2] was -0.379 (inactive); in test [3], 0.612 (inactive); in [4], -0.0755 (inactive); in [5], -0.51 (inactive); in test [11] it was 0.13 (inactive); in [13], 0.78 (inactive). Moreover, the z-score in test [14] was -0.172 (inactive); in [15] it was -0.747 (inactive); in test [16], -0.268 (inactive); in test [17], -0.695; in test [18], 1.28 (inactive); in [19], 0.891 (inactive). For the same compound, the z-score in [20] came out at 0.984.
As for `C[C@@H]1CC[C@H]2C(=O)OC(Cc3ccccc3)CN2[C@H]1c1ccc(Br)cc1` (stereo not given in full), the composite z-score is -0.0444 in [1]; 0.221 in test [6]; -0.0963 in test [7]; 0.172 in the test with Torsin-1A (Homo sapiens) [8]; -0.0439 with Torsin-1A (Homo sapiens) [9]; 0.513 in test [10]. This compound registered a composite z-score in [12] of -0.0111. For the same compound, the z-score is -0.395 (inactive) in [2]; 0.7 (inactive) in test [3]; 1.2 (inactive) in test [4]; -0.517 (inactive) in test [5]; 0.283 (inactive) in [11]; 1.96 (inactive) in test [13]. Moreover, the z-score in [14] is 0.728 (inactive); in [15], -0.23 (inactive); in test [16], 0.54 (inactive); in [17], -0.0843; in test [18], 0.379 (inactive); in [19], 0.268 (inactive). In test [20], the z-score is 0.151.
`CCOC(=O)CCN1C(=O)[C@H]2[C@H]3[C@H](O)[C@H](O)CC(=NNC(=O)OCC)[C@H]3CC[C@H]2C1=O`: the composite z-score is -0.034 in [1]; -0.58 in test [6]; -0.24 in test [7]; 0.0668 with Torsin-1A (Homo sapiens) [8]; 0.204 with Torsin-1A (Homo sapiens) [9]; 1.1 in test [10]. The composite z-score in [12] is -0.0611. Besides, the z-score in test [2] was -1.63 (inactive); in test [3], 1.25 (inactive); in test [4], -0.202 (inactive); in [5], 0.531 (inactive); in test [11], -0.793 (inactive); in test [13], 3.88 (inactive). In addition, the z-score in [14] is 0.635 (inactive); in test [15], 1 (inactive); in test [16], 1.07 (inactive); in test [17], -0.242; in test [18], 0.415 (inactive); in test [19], -0.702 (inactive). In addition, in test [20], the z-score is -4.72.
With `CO[C@@H]1C=CCC(=O)N[C@@H](C)C(=O)OC[C@@H](NS(=O)(=O)c2ccc(C)cc2)[C@H](C)C=CCC(=O)OC[C@H]1C`, the composite z-score was -0.0979 in [1]; -0.536 in test [6]; -0.304 in test [7]; 0.527 with Torsin-1A (Homo sapiens) [8]; 0.514 in the test with Torsin-1A (Homo sapiens) [9]; 1.08 in [10]. The composite z-score in test [12] was -0.141. For the same compound, the z-score in test [2] is -1.03 (inactive); in [3], 0.225 (inactive); in [4], 0.155 (inactive); in test [5] it was -1.23 (inactive); in test [11], -0.481 (inactive); in [13] it was 0.0412 (inactive). For the same compound, the z-score in test [14] was 0.149 (inactive); in [15], -0.802 (inactive); in [16], 0.109 (inactive); in [17], -0.327; in test [18], -9.51 (active); in test [19] it was 0.732 (inactive). In addition, the z-score in test [20] was -0.0177.
